Results from PubChem BioAssay AID624300 (Southern Research Specialized Biocontainment Screening …, 2012).
Screen size: about 2,400 compounds; about 360 (15%) were called active. Not all results are given here. Results with a measured potency or affinity are listed apart. A number with no mark means an inactive call.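 Rule for the calls: active = viability falls under 70% at one or more tested concentrations, taken as toxicity; inactive = viability stays over 70% at every dose.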

assay: viability loss in HeLa cells – cytotoxicity control for MgcRacGAP inhibitor project, dose response (AID 624300); settings: CellTiter-Glo luminescence, 24 h; series mostly up to 100 µM; viability: at the top concentration;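 note: 100% = median of untreated control wells on the same plate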

Structure (SMILES) | viability
Cc1cccn2c(=S)[nH]nc12 | 93.5%
OCC1CCCN(C(=S)Nc2ccc(Nc3ccccc3)cc2)C1 (stereo not drawn) | 95.6%
Nc1ccc(Nc2ccncc2)cc1 | 99.7%
Cc1c(O)ccc(NC(=O)/C=C/c2ccccc2)c1C | 97.4%
Cc1ccc(/C=C/C(=O)Nc2ccc([N+](=O)[O-])c(NC(=O)/C=C/c3ccc(C)o3)c2)o1 | 102%
C/C(=N/NC(=O)CSc1nc2ccccc2n1C)c1ccc(O)cc1 | 100%
CCOC(=O)C(Cc1ccccc1)C(=O)Nc1ccc(N(CC)CC)cc1 (stereo not drawn) | 98.7%
CCOc1c(C=C(C#N)C#N)c2ccccc2n1CC | 98.9%
CCOC(=O)/C(C#N)=C\c1ccc(O)c(OC)c1 | 87.2%
COc1ccc(NC2CCCN(C(=O)CCCn3cncn3)C2)cc1OC (stereo not drawn) | 104%
Nc1ccc(Nc2nc(-c3ccncc3)cs2)cc1 | 92.6%
O=C(CNC(=O)C1COc2ccccc2O1)N/N=C/c1ccc(O)cc1O (stereo not drawn) | 107%
CCCCN(C)CCNC(=O)CSCc1ccc(C)cc1 | 92.8%
O=C(Nc1n[nH]c(=S)s1)c1ccco1 | 102%
CN(Cc1ccccc1)Cc1c(O)ccc2ccccc12 | 97.2%
COc1ccc(CN2CCC(C(N)=O)CC2)cc1OCc1ccccc1 | 98%
COC(=O)c1cc(NCc2ccccc2F)ccc1N1CCOCC1 | 105%
COc1cc2cc(NC(C)=O)cc(NCc3ccccc3)c2cc1OC | 104%
COc1ccc(CN2CCN(Cc3ccc4ccccc4c3)CC2)cc1OC | 85.3%
Cc1nc2ccc(-c3nc4ccc(N)cc4[nH]3)cc2[nH]1 | 86.7%
Cc1nc(Cc2nnc(SCC(=O)N3CCN(c4ccc(O)cc4)CC3)o2)cs1 | 100%
Nc1nc(=S)ss1 | 97.5%
COc1cc(/C=C/C(C)=NNc2ccccc2)ccc1O | 98.3%
COc1cc(/C=N/n2c(C)nc3ccccc3c2=O)ccc1O | 102%
COc1cc(/C=C/c2nc3ccccc3c(=O)[nH]2)ccc1O | 83.4%
COc1cc(/C=N/NC(=O)c2cc(-c3ccccc3OC(C)C)nc3ccccc23)ccc1O | 106%

Structure (SMILES) | viability
O=c1[nH]c2ccccc2nc1/C=C/c1ccc(O)cc1 | 88.1%
C=CCn1c(N/N=C/c2ccc(O)cc2)nc2ccccc2c1=O | 93.4%
CCCc1nc2ccccc2c(=O)n1/N=C/c1ccc(O)c(O)c1 | 80.7%
COc1cc(/C=C/c2ccc3cccc(O)c3n2)ccc1O | 100% [at 25 µM]
O=C(CN1CCN(c2ccc(O)cc2)CC1)NCC(=O)Nc1ccc(F)c(F)c1F | 112%
Cc1cccc(Nc2n[nH]c(=S)s2)c1C | 95.3%
CN1CCN(CCCNCc2cn(CCC#N)c3ccccc23)CC1 | 95.5%
COc1ccc(NC2CCCN(C(=O)CCc3cccc(F)c3)C2)cc1 (stereo not drawn) | 101%
COc1cc(C)c(N)cc1C(C)C | 105%
CCOC(=O)c1[nH]c2cc(OC)c(OC)cc2c1N | 106%
COc1ccc(N2CCN(C(C)C(=O)N3CCCC3)CC2)cc1 (stereo not drawn) | 97%
CC(=O)N1CCN(CC(O)COc2ccc(Br)cc2)CC1 (stereo not drawn) | 104%
O=C1C2C3C=CC(CC3)C2C(=O)N1/N=C/c1ccc(O)c(O)c1 (stereo not drawn) | 98.9%
CCOC(=O)c1[nH]c2ccccc2c1NC(=S)Nc1cccc(C)c1 | 103%
COc1ccc(NCc2cc3cc(OC)ccc3[nH]c2=O)cc1 | 83.8%
COc1ccc(OC(=O)COc2cc(C)ccc2C)cc1 | 105%
COc1ccc(OC(=O)COc2ccc(C)cc2)cc1 | 99.3%
Nc1c(Cl)ncnc1NCCc1ccc(O)cc1 | 92.8%
CCOC(=O)/C(C#N)=C1\C(=O)N(Cc2ccccc2)c2ccccc21 | 95%
COc1ccc(CN2CCN(Cc3c[nH]c4ccccc34)CC2)c(OC)c1 | 82.3%
COc1ccc(OC)c(CN2CCN(Cc3cccc4ccccc34)CC2)c1 | 87.5%
CCOC(=O)N/N=C/c1ccc(N2CCOCC2)s1 | 92.2%
Nc1ccc(-c2nc3ccc(N)cc3o2)cc1 | 91.5%
Nc1ccc2nc(N)sc2c1 | 105%
COc1ccccc1CNC(=O)C[C@@H]1C[C@H]2c3cc(N(C)C)ccc3O[C@H]2[C@H](CO)O1 | 105%
COc1cc(N2C(=O)C=CC2=O)ccc1N1C(=O)C=CC1=O | 106%

Structure (SMILES) | viability
COc1ccc(NC2CCCN(C(=O)C3(C)CCCCC3)C2)cc1 (stereo not drawn) | 100%
COc1cc(CN2CCN(C(=O)c3cccc4ccccc34)CC2)cc(OC)c1OC | 96.3%
O=C(N/C(=C\c1ccc(O)cc1)C(=O)N1CCCCC1)c1ccccc1 | 102%
S=c1[nH]nc(-c2ccncc2)n1/N=C/C=C/c1ccccc1 | 109%
COc1cccc(OC)c1OCCCN1CCOCC1 | 103%
CCOC(=O)c1[nH]c2ccccc2c1NC(=S)Nc1ccccc1 | 103%
CCC(=O)Nc1ccc(Nc2ccccc2)cc1 | 118%
COc1cccc2[nH]c(C(=O)NN)c(N)c12 | 90.4%
CC1CN(CCOCCOc2ccccc2-c2ccccc2)CC(C)O1 (stereo not drawn) | 87.1%
O=C1C(Cl)=C(NC(=O)c2ccccc2)C(=O)C(Cl)=C1NC(=O)c1ccccc1 | 106%
O=C1c2ccccc2NC(c2ccc(O)cc2)N1/N=C/c1ccc(O)cc1 (stereo not drawn) | 100%
COc1ccc(NC2CCCN(C(=O)c3ccccc3C(F)(F)F)C2)cc1 (stereo not drawn) | 94.8%
COC(=O)c1cc(NCc2c(F)cccc2Cl)ccc1N1CCOCC1 | 106%
COc1ccc2[nH]c3c(=O)n(Cc4ccc(C(=O)N5CCC(C(N)=O)CC5)cc4)c(=S)[nH]c3c2c1 | 80.8%
CCOC(=O)c1[nH]c2ccc(OC)cc2c1NC(=O)c1ccccc1C(=O)O | 83.2%
COc1ccc2[nH]c3c(=O)n(CCCCC(=O)N4CCC(C(N)=O)CC4)c(=S)[nH]c3c2c1 | 109%
COc1ccc(C=Nc2ccc3[nH]ncc3c2)c(O)c1 | 101%
CCOC(=O)C1CCN(C2=NC(=O)/C(=C/c3ccc(O)cc3)S2)CC1 | 96.4%
c1ccc(-c2ccccc2OCCOCCN2CCOCC2)cc1 | 85.7%
COc1cc(NC(C)CCCNC(C)C)c2ncccc2c1OC (stereo not drawn) | 93.5%
C=CCc1cc(OC)ccc1OCCN1CC(C)OC(C)C1 (stereo not drawn) | 95.6%
Cc1cc(O)ccc1NC(=O)c1ccccc1 | 94%
O=C(Cc1coc2cc(O)ccc12)N1CCN(S(=O)(=O)c2ccc(Br)cc2)CC1 | 90.8%
S=C(NCCN1CCOCC1)Nc1ccc(Nc2ccccc2)cc1 | 97.8%
COc1ccc(CN2CCN(Cc3ccccc3F)CC2)c(OC)c1 | 92.1%
CCN(Cc1ccccc1)C1CCN(Cc2ccc(SC)cc2)CC1 | 97.6%
